Source: PubChem (National Center for Advancing Translational Sciences (NCATS))
VACV Venus inh = vaccinia inhibition (Venus reporter); Potency, µM (titrated, usually from 36.5 µM), for inactives: at the top dose activity change, negative = inhibition, hits mostly inhibitors; AID 720580; Vaccinia virus Venus reporter expression, fluorescence; actives 0.46% (n = 330,000); calls by dose curve; tested in A549 cells; note: nearly all actives have a fitted effect of over 30% in size
VACV mCherry inh = vaccinia inhibition (mCherry reporter); Potency, µM (top dose mostly 36.5 µM), without a hit: at the highest dose activity change, negative = inhibition, actives largely listed as inhibitors; actives 0.63% (n = 310,000); Vaccinia virus mCherry reporter infection, fluorescence; AID 720579; calls by dose curve; tested in A549 cells; note: nearly all actives have a fitted effect of over 35% in size
HCV inhibitor = HCV inhibition. Huh7.5.1 HCVcc-Cre infection, luciferase reporter, 44 h. Potency, µM (titrated, usually from 41.8 µM), inactives show top-dose activity change, negative = inhibition, actives largely listed as inhibitors. actives 3.4% (n = 340,000). AID 651820; active = well fitted inhibition curve with a large enough effect; inconclusive = small, poorly fitted or top-dose-only effect, or another doubt; inactive = no such curve, though single readings can be large or run the other way
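Cells (1,000/well) were plated 4 h before compound, then infected with HCVcc-Cre virus (~0.5 moi). After 44 h further culture, infection was read as luciferase luminescence following a 15 min substrate incubation at room temperature.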
The depositor's hits bear a star; i = inactive; ? = inconclusive; nt = no result shown; [ ] = dose if it differs, or a comment. In the library only some 3.3% were active in any assay of this set; here they are far more common. % is set by controls: 0 for no effect and ±100 for the full control effect; potency is the fitted concentration of half-maximal effect.

SMILES	VACV Venus inh	VACV mCherry inh	HCV inhibitor
COC(=O)C1=CN(c2cccc(Cl)c2)C=C(C(=O)OC)C1c1cccc(OC)c1	-6.7%	-17.6%	?
CCCCOc1ccc(C(=O)Nc2ccc3c(c2)OCO3)cc1	nt	nt	-20.5%
Nc1ccc(Nc2nc(-c3ccncc3)cs2)cc1	-11.9%	-21.2%	7.94µM*
O=C(CCC1CCCN(C(=O)c2ccc3c(c2)OCO3)C1)N1CCN(c2ccccn2)CC1 (stereo not given)	-16.9%	-0.1%	10µM*
Cc1csc(NC(=O)Cc2coc3cc(C)c(C(C)C)cc23)n1	-17.5%	nt	10µM*
O=C(Nc1ccc2nc(-c3ccco3)c(-c3ccco3)nc2c1)N1CCCCCC1	-1.1%	i	2.82µM*
O=C(COC(=O)Cc1n[nH]c(=O)c2ccccc12)NNC(=O)c1ccc(Cl)cc1	-10.2%	-19.1%	16.3%
COC(=O)c1cc(NC(=O)c2cc(-c3ccccc3Cl)oc2C(F)(F)F)ccc1N1CCOCC1	nt	nt	15.8µM*
CCCOc1c(Cl)cc(C(=O)Nc2ccc3c(c2)OCO3)cc1OCC	?	?	12.6µM*
CN(Cc1cccc(C(F)(F)F)c1)C(=O)C1CCC(=O)N(CC2CCCCC2)C1 (stereo not given)	nt	nt	-10.1%
Cc1nc2ccc(C(=O)N3CCc4c(cnc(C)c4CNC(=O)/C=C/c4cccs4)C3)cc2nc1C	-13.6%	-0.1%	nt
CCn1c2c(c(=N)c3c1CCC3)CCC2	18.9%	-10.8%	1.7%
COc1cccc2c1C(CO)N1C(C#N)C3CC(C(=O)O)C(C1C2)N3C (stereo not given)	?	?	1.12µM*
CN(C)CCCN(C(=O)c1ccc(S(=O)(=O)N(C)C2CCCCC2)cc1)c1nc2ccc(F)cc2s1	-19.2%	i	-11.3%
CCOCCCNC(=O)c1[nH]c2cc(C)ccc2c1Sc1ccc(Cl)cc1	-7.1%	0.3%	nt
C=CC[n+]1c(-c2ccc(C)cc2)csc1Nc1c(C)n(C)n(-c2ccccc2)c1=O	-11.8%	-26.6%	-27.2%
CCN(CC(O)COCc1ccc(Cl)cc1)C1CCCCC1 (stereo not given)	-9.5%	-4.4%	?
c1ccc(C2(NC3=NCCO3)CCCCC2)cc1	3.98µM*	?	nt
COc1cc(C(C(=O)NC2CCCC2)N(Cc2ccco2)C(=O)c2snc(C(N)=O)c2N)cc(OC)c1OC (stereo not given)	-22.4%	-25.1%	-11.6%
CCc1nnc(NC(=O)Nc2ccc(Cl)cc2)s1	-7.1%	-4.4%	-14.6%
CCCN(Cc1cccs1)C(=O)Nc1ccc(Br)cc1F	1.6%	-16.7%	nt
CCn1c2ccccc2c2cc(NC(=O)c3cccc([N+](=O)[O-])c3C)ccc21	?	?	3.98µM*
Cc1cccc(-n2ncc3c2CCCC3NC(=O)Cc2c(C)noc2C)c1C (stereo not given)	nt	nt	8.91µM*
Cc1ccc(Cl)cc1N(C)C(=O)Cn1ncc2c([nH]c3ccccc32)c1=O	-2.8%[7.34 µM]	-9.3%[7.34 µM]	-16.4%
COc1c(C(=O)Nc2ccc(CN3CCOCC3)cc2)cc2ccccc2c1Br	?	-16.1%	12.6µM*
SMILES	VACV Venus inh	VACV mCherry inh	HCV inhibitor
CCC(CO)Oc1cc(NCc2ccccc2)c2ncn(C(C)C)c2c1 (stereo not given)	-16.1%	?	?
O=C(NCCO)c1cc2c([nH]c3ccccc32)c(-c2ccccc2)n1	-16.1%	?	?
O=S(=O)(c1ccc(C(F)(F)F)cc1)N1CCN(c2nc(-c3cccs3)nc3ccccc23)CC1	-10.7%	i	nt
COc1ccc(-c2cc(C(F)(F)F)c3c(N)c(C(=O)NCCSC)sc3n2)cc1	-1.2%	-5.1%	-23.1%
Cc1cc(C(=O)N/N=C/c2c(CO)cnc(C)c2O)c2ccccc2n1	-16.5%	?	?
Cc1cccc(C(=O)NCC(=O)OCc2nc(N)nc(Nc3ccccc3C)n2)c1	nt	nt	3.5%
O=C(CNC1=NCCS1)c1c[nH]c2ccccc12	-15.2%	-9.4%	nt
CC(=O)c1cccc(NC(=O)c2cccn2-c2nnc(N3CCCCC3)s2)c1	-5.8%	-3.8%	nt
O=C(NCCc1ccc(F)cc1)C(=O)NCC1CCCN1S(=O)(=O)c1ccccc1 (stereo not given)	-22.8%	?	11.2µM*
COc1ccc(-c2oc3ncnc(NCCCN4CCOCC4)c3c2-c2ccc(OC)cc2)cc1	nt	nt	2.82µM*
CNc1nnc(SCC(=O)N2c3ccccc3NC(=O)CC2C)s1 (stereo not given)	nt	nt	-9.2%
COc1ccc2c(c1)-c1c(sn(-c3ccccc3)c1=S)C(C)(C)N2	-23.0%	-18.9%	?
COC(=O)c1c(NC(=O)COc2ncnc3ccccc23)sc(C)c1C	-7.8%	4.4%	?
O=C(CCCN1C(=O)/C(=C/c2ccccc2OC(F)F)SC1=S)Nc1cccnc1	?	?	11.2µM*
